The chains are these.
T1: UNK ZnF1-3 (human, UniProt Q9C0B0 31-174)
T1 sequence: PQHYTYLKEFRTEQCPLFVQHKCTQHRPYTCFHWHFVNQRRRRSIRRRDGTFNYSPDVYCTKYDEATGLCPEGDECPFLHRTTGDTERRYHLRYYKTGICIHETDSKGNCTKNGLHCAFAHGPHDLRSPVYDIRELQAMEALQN

B1: chr12:48362563:48362564:+_ENSG00000134291_ENST00000256686|hu_mus|FALSE|FALSE (ssRNA)
RNA: GGGAGUUCUACAGUCCGACGAUCUCCGUCAAGCCCUUCGAUAGACCCUUGCGGGGGAAACUGUAAUCACUUUGUAUGGGGAAGGAAAAGAAACGCCAAAAACUUUCCAAAAAGCGGGGGUGGGGUGAGGCGGGAGGGGGAGGUCAACAGAGGAUUGAGCAUCA
B2: chr14:76904430:76904431:+_ENSMUSG00000022010_ENSMUST00000022587|mus_mus|mus_mus_mus_hu_True|48_88 (ssRNA)
RNA: GGGAGUUCUACAGUCCGACGAUCUGCAGCCAAAAACACCCUCGUGGCGGGAGGGAGGGAACACCAGCAGCCUUGUAUAAGCUAGAUAAAACCGCCUGGCUUUCCGCAGCCCAGGGAGAAACAGAAAACGGCAGCCCUAAUUUACAACAGAGGAUUGAGCAUCA
B3: chr14:76904430:76904431:+_ENSMUSG00000022010_ENSMUST00000022587|mus_mus|mus_mus_mus_hu_True|98_98 (ssRNA)
RNA: GGGAGUUCUACAGUCCGACGAUCUGCAGCCAAAAACAGAGAGAGGGAAAAAAAGAGGGAACACCAGCAGCCUUGUAUAAGCUAGAUAAAAUCUUCUGGCUUUCCGCAGCCCAGGGAGAAACAGAAAACGGCAGCCCUAAUUUACAACAGAGGAUUGAGCAUCA
B4: chr14:76904430:76904431:+_ENSMUSG00000022010_ENSMUST00000022587|mus_mus|mus_mus_mus_hu_True|88_98 (ssRNA)
RNA: B3 RNA with A47C, A48G, A49G, A50G, A52G, A53G
B5: chr14:76904430:76904431:+_ENSMUSG00000022010_ENSMUST00000022587|mus_mus|mus_mus_mus_hu_True|48_98 (ssRNA)
RNA: B3 RNA with U91C, U93G, U94C
B6: chr14:76904430:76904431:+_ENSMUSG00000022010_ENSMUST00000022587|mus_mus|mus_mus_mus_hu_True|98_108 (ssRNA)
RNA: B3 RNA with A27U, C29G, C30A, C36A
B7: chr14:76904430:76904431:+_ENSMUSG00000022010_ENSMUST00000022587|mus_mus|mus_mus_mus_hu_True|68_68 (ssRNA)
RNA: B3 RNA with G38C, A39C, G40C, A41U, G42C, A43G, G44U, U73G, A76U
B8: chr14:76904430:76904431:+_ENSMUSG00000022010_ENSMUST00000022587|mus_mus|mus_mus_mus_hu_True|38_98 (ssRNA)
RNA: B3 RNA with G97A, U101G, C104U

Numbering of substitutions follows the chain as printed. Whole data set: some 24,000 sequences, median “enrichment r” near 0.99, cut for the highest 2% near 3.7. This excerpt belongs to a sample that is enriched for the highest values.

The target in the experiment is T1, UNK ZnF1-3. Nature of the experiment: nsRBNS (natural sequence RNA bind-n-seq); RBNS binding buffer (assumed for nsRBNS): 25 mM Tris pH 7.5, 150 mM KCl, 3 mM MgCl2, 0.01% Triton X-100, 500 ug/ml BSA, 20 U/ml SUPERase-In, 4 C; UNK is unkempt and MSI1 is Musashi-1; names of the RNAs are library labels; protein concentration not given here; high values mean tight binding.
Consider B1, for which the binding signal came out at 2.36 enrichment R.

Consider B2, for which the binding signal is 2.24 enrichment R.

The molecule B3 came in with a binding signal of 4.46 enrichment R.

Consider B4, for which the binding signal was 3.29 enrichment R.

B5: the binding signal amounted to 3.64 enrichment R.

With B6, the binding signal came to 3.93 enrichment R.

In the case of B7, the binding signal came out at 2.29 enrichment R.

With B8, the binding signal worked out at 4.97 enrichment R.

The values are drawn from paper PMC12136788.
